PINK1 modulator: changes PINK1 expression | Potency, µM (top dose mostly 76.6 µM), for inactives: at the top dose activation (PINK1 increase), hits mostly activators | PINK1 immunofluorescence, high-content cytometry, 24 h | 410,000 tested, 0.2% active; active = well fitted activation curve with a large enough effect; inconclusive = small, poorly fitted or top-dose-only effect; cell line not stated here; also: % of control where 0% means no effect; nearly all actives have a fitted effect of over 65% in size
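PINK1 protein, normally rapidly degraded, was detected by immunofluorescence after 24 hour compound treatment of a stable cell line. Titration data (5 concentrations) came from laser-scanning cytometry, with CCCP-treated wells as controls.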
12-LOX inh: inhibitors of human 12S-lipoxygenase ALOX12 | 580,000 tested, 1.1% active | Potency, µM (top dose mostly 108 µM), inactives show at the highest dose activity change, negative = inhibition, hits mostly inhibitors | purified 12hLO, xylenol orange hydroperoxide absorbance | P18054; also: % is scaled to controls: 0 for no effect and ±100 for the full control effect
Target sequence (P18054 whole entry, looked up): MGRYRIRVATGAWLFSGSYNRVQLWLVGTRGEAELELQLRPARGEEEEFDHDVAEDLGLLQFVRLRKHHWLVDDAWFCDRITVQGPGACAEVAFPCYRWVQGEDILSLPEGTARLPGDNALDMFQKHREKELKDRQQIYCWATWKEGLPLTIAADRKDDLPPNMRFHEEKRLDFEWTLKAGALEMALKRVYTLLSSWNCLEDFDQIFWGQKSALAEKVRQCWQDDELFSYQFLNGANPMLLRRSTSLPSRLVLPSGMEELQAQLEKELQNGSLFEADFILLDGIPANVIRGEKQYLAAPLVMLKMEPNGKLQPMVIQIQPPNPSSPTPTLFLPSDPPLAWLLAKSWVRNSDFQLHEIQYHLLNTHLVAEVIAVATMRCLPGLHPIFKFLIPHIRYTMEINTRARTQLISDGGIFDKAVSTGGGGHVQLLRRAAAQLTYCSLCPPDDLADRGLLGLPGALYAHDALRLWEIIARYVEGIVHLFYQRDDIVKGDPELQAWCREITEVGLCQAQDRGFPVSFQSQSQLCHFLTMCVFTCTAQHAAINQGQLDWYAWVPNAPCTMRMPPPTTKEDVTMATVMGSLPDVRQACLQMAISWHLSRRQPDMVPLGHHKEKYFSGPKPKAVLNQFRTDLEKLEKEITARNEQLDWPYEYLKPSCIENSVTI
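Purified human 12hLO (150 nM final) in 25 mM Hepes, 0.01% Triton X-100, pH 7.0 was preincubated 15 min at room temperature with compound. Then 40 uM arachidonic acid was added, 30 min. Hydroperoxide was read by Fe-XO absorbance ratio 573/405 nm.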
MCF10A rereplic: induces DNA re-replication in MCF 10a normal breast cells. MCF 10A DNA re-replication, Hoechst nuclear intensity, 48 h. Potency, µM (highest dose often 46.1 µM), inactives show at the top dose activity, positive = re-replication, actives largely listed as activators. 350,000 tested, 2.9% active. AID 624296; also: % of control where 0% means no effect; nearly all actives have a fitted effect of over 50% in size
SW480 rerep: DNA re-replication induction in SW480 cells. SW480 DNA re-replication, Hoechst DNA content imaging, 48 h. Potency, µM (titrated, usually from 46.1 µM), without a hit: top-dose re-replication activation, hits mostly activators. 340,000 tested, 1.8% active. AID 624297; also: % of control where 0% means no effect; nearly all actives have a fitted effect of over 55% in size
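Image-based DNA-content assay: after two days of treatment, nuclei were labelled with the DNA dye Hoechst and imaged, and hits were compounds raising the count of nuclei showing high fluorescence intensity.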
KB-V1 MDR tox: KB-V1 MDR subline cytotoxicity. Potency, µM (top dose mostly 46.1 µM), most hits filed as cytotoxic. 400,000 tested, 3.4% active. KB-V1 MDR cells viability, CellTiter-Glo, 72 h; also: % is scaled to controls: 0 for no effect and ±100 for the full control effect; nearly all actives have a fitted effect of over 60% in size
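Compound-treated KB-V1 multidrug-resistant cells, 72 h, 37 degrees C; viability by CellTiter-Glo. Fitted qHTS curves give the values.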
KB-3-1 tox: KB-3-1 parental cell cytotoxicity; 400,000 tested, 1.4% active; KB-3-1 viability, CellTiter-Glo ATP luminescence, 72 h; Potency, µM (top dose mostly 46.1 µM), usual class: cytotoxic; also: % is scaled to controls: 0 for no effect and ±100 for the full control effect; nearly all actives have a fitted effect of over 60% in size
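Here the drug-naive KB-3-1 line serves as comparator for MDR sub-line selectivity; cells received compound titrations, 72 h at 37 °C, then CellTiter-Glo readout.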
* marks the source's active call; other numbers are inactive results; i = inactive; ? = inconclusive; / = not tested or not shown; ! = not confirmed by another sample; [ ] = another dose, or the depositor's remark. The list is not random: actives were taken first. Their share in the collection is about 5.8%. Unless noted, calls follow the shape of the dose curve; as a rule, active = well fitted curve in the direction sought with a large enough effect; inconclusive = small, poorly fitted or top-dose-only effect, or another doubt; inactive = no such curve, though single readings can be large; an effect the other way counts as inactive or inconclusive. Potency is read from the fitted curve at half-maximal effect.

SMILES	PINK1 modulator	12-LOX inh	MCF10A rereplic	SW480 rerep	KB-V1 MDR tox	KB-3-1 tox
O=C(CSC(=S)N1CCSCC1)c1ccc(Cl)cc1	-0.5%	-22.5%	?	1.6%	9.2µM*	8.2µM*
CN1CCN(c2cc3c(c4c2[nH]c2ccccc24)C(=O)CC(C)(C)C3)CC1	1.2%	39.8µM*	20.6µM*	?	i	?
Cc1cccc(C)c1NC(=O)CSc1nnc(Cn2nnc(-c3ccccc3)n2)n1-c1ccccc1	6.4%[38.3 µM]	-2.0%	8.6%	-0.3%	8.2µM*	i
CCOC(=O)c1c2c(n(-c3ccc(OC)cc3)c1C)C(=O)C(=O)c1ccccc1-2	0.7%	/	3.26µM*	5.8µM*	?	?
N#CC(=C(O)c1ccc(Cl)cc1Cl)c1nc2cc(Cl)ccc2c(=O)[nH]1	/	21.7µM*	/	/	/	/
CN(c1ccccc1)S(=O)(=O)c1ccc(NC(=S)NC(=O)c2ccccc2)cc1	-2.9%	14.1µM*	9.1%	1.0%	?	i
COc1ccc(Nc2oc(COc3ccc(Cl)cc3)nc2C#N)cc1	2.4%	3.0%	?	1.6%	i	i
CC(/C=N/NC(=S)Nc1cccc(S(=O)(=O)N(C)C)c1)c1ccccc1 (centres undefined)	-0.3%	-15.3%	-3.3%	-6.9%	20.6µM*	i
Cc1cnc2c(S(=O)(=O)NC(c3cccs3)C(C)C)cccc2c1 (centres undefined)	/	-10.4%	/	/	/	/
CCOC(=O)c1cnc(Nc2nc3ccccc3o2)nc1CSC(=S)N(CC)CC	1.9%	1.2%	?	?	?	1.3µM*
O=C1C=C(c2ccc3ncccc3c2)C[C@@H](c2ccc3c(c2)OCO3)C1	0.9%	-17.5%	?	20.6µM*	?	?
O=C1N[C@@H](c2ccccc2)COC(=O)[C@@H](Cc2ccc(F)cc2)C/C=C\C[C@H]1CC(=O)N(CCO)Cc1ccccc1	0.6%	?	?	?	?	20.6µM*
CC1=CC(=O)C2=C(C)C[C@H](OC(=O)c3ccccc3Br)[C@@H]3[C@H](OC(=O)[C@H]3C)[C@@H]12	/	-90.0%	/	/	/	/
O=[N+]([O-])c1cccc(-n2nc(-c3ccccc3)c3cnc4ccccc4c32)c1	/	-32.6%	/	/	/	/
COc1ccc(CNC(=O)N2CCN(S(=O)(=O)c3cccc(Br)c3)CC2)cn1	/	5.0%	/	/	/	/
O=C(O)C(c1c[nH]c2ccc(Cl)cc12)N1CCN(Cc2cccnc2)CC1 (centres undefined)	/	1.7%	/	/	/	/
Cc1ccc(-c2cc(C(=O)Nc3ccc(S(=O)(=O)N4CCCCC4C)cc3)no2)cc1 (centres undefined)	/	-27.7%	/	/	/	/
COc1c(C)cnc(CN2CCN(C(C(=O)O)c3c[nH]c4ccc(CO)cc34)CC2)c1C (centres undefined)	/	8.5%	/	/	/	/
CN(C(=O)COC(=O)/C=C/c1cccc([N+](=O)[O-])c1)C1CCS(=O)(=O)C1 (centres undefined)	-0.1%	-22.3%	21.1%	-2.0%	i	?
COc1ccc(NC(=O)C2(n3cnnn3)CCCCC2)cc1	/	44.2%	/	/	/	/
O=C(O)C(c1c[nH]c2ccc(Br)cc12)N1CCN(CCOc2ccc(Cl)cc2)CC1 (centres undefined)	/	-26.3%	/	/	/	/
O=C(C(=O)c1cc(Br)ccc1O)c1cc(Br)ccc1O	?	?	2.59µM*	?	?	23.1µM*
C=CCn1c(SCC(=O)Nc2ccc(-c3nc4ccc(C)cc4s3)cc2)nnc1-c1ccccc1	9.4%	?	4.11µM*	10.3µM*	?	i
COc1cc2c(cc1NC(=O)COc1ccccc1OC)oc1ccccc12	14.1µM*	-2.3%	9.2%	-10.8%	i	i
O=C1c2oc3ccccc3c(=O)c2C(c2cccnc2)N1Cc1ccco1 (centres undefined)	-0.5%	-27.9%	16.8%	-9.3%	7.31µM*	i
SMILES	PINK1 modulator	12-LOX inh	MCF10A rereplic	SW480 rerep	KB-V1 MDR tox	KB-3-1 tox
CCCc1ccc(C2C3=C(CC(C)(C)CC3=O)NC3=C2C(=O)c2ccccc23)cc1 (centres undefined)	-0.7%[38.3 µM]	25.1µM*!	5.0%	-3.4%	20.6µM*	?
Ic1ccc(-c2noc(-c3ccco3)n2)cc1	/	-28.1%	/	/	/	/
CCc1noc(C)c1C(=O)OC(C)C(=O)c1c[nH]c2ccccc12 (centres undefined)	/	-9.8%	/	/	/	/
COc1ccccc1-c1[nH]ncc1CN1CCCCCNC(=O)[C@@H]2CCC[C@@H]21	/	i	/	/	/	/
Cc1c(O)ccc2cc(S(=O)(=O)c3ccccc3)c(=O)oc12	0.4%	-10.3%	4.11µM*	1.84µM*	i	i
Cc1cc2oc(=O)cc(COC(=O)C3CCCO3)c2cc1C (centres undefined)	/	25.1%	/	/	/	/
Cc1ccc2nc(N(CCCN(C)C)C(=O)c3ccc4c(c3)CCCC4)sc2c1	-2.7%	?	?	?	4.11µM*	?
CCCN(CC(=O)Nc1ccccc1Br)CC(=O)Nc1ccc(F)c(F)c1F	8.7%	4.2%	-2.1%	0.7%	i	i
CCCc1nc(Nc2nc3ccccc3o2)nc(C)c1C(=O)OCC	9.7%[38.3 µM]	0.0%	3.5%	0.9%	3.66µM*	i
COc1cccc(NC(=O)C(C#N)C(=O)Cc2ccccc2C)c1 (centres undefined)	/	38.5%	/	/	/	/
Cc1cc2nc(NC3=NCN(CCc4ccccc4)CN3)nc(C)c2cc1C	/	14.4%	/	/	/	/
CC(CCc1ccccc1)NC(=O)C1CCN(S(=O)(=O)N2CCOCC2)CC1 (centres undefined)	2.3%	1.4%	?	-2.8%	20.6µM*	i
Cc1ccc(C)c(NC(=S)NCCSc2ccc(Cl)cc2)c1	?	28.2µM*	?	0.7%	?	i
COc1cccc(N2[C@@H](CC(C)=O)c3ccc(/C=C/C(C)=O)cc3S2(=O)=O)c1	-1.1%	-3.6%	20.6µM*	11.2%	?	?
COc1cc2c(Nc3ccc(Br)cc3F)ncnc2cc1OCC1CCN(C)CC1	/	-26.7%[57.4 µM]	26.6µM*	?	/	/
CC(CCc1ccccc1)NC(=O)C12CC3CC(CC(C3)C1)C2 (centres undefined)	/	46.3%	/	/	/	/
N#C/C(=C/c1ccccc1Cl)c1nc2ccccc2c(=O)[nH]1	-0.8%	0.0%	/	/	i	i
